A selection: hits, their analogues and other compounds. The true share with any hit is near 0.8%.
TRHR enhancer-1: allosterically enhances the human TRH receptor. P34981. TRHR cells, fluo-8 calcium fluorescence, EC20 TRH enhancement. enhancement, % at 2 µM. 360,000 tested, 0.66% active. AID 493056; in the data active = enhancement above about 30%; note: 0% is about no effect
Target sequence (P34981 whole entry, looked up): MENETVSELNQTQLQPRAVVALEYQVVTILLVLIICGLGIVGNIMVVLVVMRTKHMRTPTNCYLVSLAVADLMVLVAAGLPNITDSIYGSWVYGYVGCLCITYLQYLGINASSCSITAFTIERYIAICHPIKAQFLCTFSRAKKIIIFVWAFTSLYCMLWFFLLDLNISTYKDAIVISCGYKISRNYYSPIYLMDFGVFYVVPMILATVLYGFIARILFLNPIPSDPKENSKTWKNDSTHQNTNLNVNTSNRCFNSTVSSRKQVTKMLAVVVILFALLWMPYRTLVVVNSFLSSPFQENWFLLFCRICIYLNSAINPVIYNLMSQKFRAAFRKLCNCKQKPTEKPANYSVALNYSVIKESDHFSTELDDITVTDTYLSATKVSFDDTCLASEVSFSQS
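Enhancer read-out: after compound pinning and an initial kinetic agonist-mode read, an EC20 of TRH (10 nM final) was injected and fluo-8 calcium signal (Ex 480/Em 530) followed at 1 s/cycle for 100 cycles in TRHR-expressing cells.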
GRP78 ERSR act: induces the endoplasmic reticulum stress response in human glioma cells; U87-MG GRP78 promoter luciferase reporter, 16 h; Potency, µM, for the others: at the highest dose activation, hits mostly activators; 420,000 tested, 0.02% active; AID 602332; note: potency is the fitted concentration of half-maximal effect; series mostly up to about 76 µM; % of control where 0% means no effect; nearly all actives have a fitted effect of over 35% in size
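Stably transfected U87-MG glioma cells carrying a GRP78-based luciferase sensor; 16 h compound incubation. Luminescence end-point read 10 min after Bright-Glo addition at room temperature.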
TRPML1 agonist: agonists of human TRPML1 channel; Q9GZU1; TRPML1-expressing cells, Ca2+ dye fluorescence, FDSS; activation, % (test concentration not listed); 410,000 tested, 0.12% active; in the data active = activation above about 50%; inconclusive = mostly about 30% to 49%; note: 0% is about no effect
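Kinetic FDSS Ca2+ read in Tet-induced TRPML1-DL cells (ABD Ca8 dye plus quencher, 45-90 min RT loading): baseline, then compound, then 110 s agonist window; EC80 agonist 54-4 at 4uM final added afterwards for a 110 s antagonist window.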
TRPML1 inh: human mucolipin-1 channel inhibition. AID 624415. 390,000 tested, 0.02% active. Q9GZU1. TRPML1-inducible cells, Ca2+ dye fluorescence, FDSS; stronger effect = lower value; inhibition of EC80 agonist-evoked calcium signal. activity change, negative = inhibition, % (test concentration not listed); in the data active = activity change below about -50%; inconclusive = between about -30% and that limit;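 note: stimulus is agonist 54-4 at its EC80 concentration; % is set by controls: 0 for no effect and ±100 for the full control effect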
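Calcium fluorescence in TRPML1-DL cells induced overnight with Tet: a 110 s read after compound pin addition, then a 110 s antagonist read after challenge with 54-4 at 4 uM final (EC80).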
TRHR agonist-1: agonists of human TRH receptor; P34981; TRHR cells, calcium flux fluo-8, FDSS agonist mode; activation, % at 2 µM; 360,000 tested, 0.18% active; in the data active = activation above about 30%; note: 0% is about no effect
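Steps: seed TRHR cells overnight; add fluo-8 no-wash Ca dye, RT 30 min–1.5 h; record 10 s baseline; pin-transfer compounds; monitor fluorescence 1 cycle/s for the agonist window. Calcium increases flag candidate agonists.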
TRHR enhancer-2: human TRH receptor allosteric enhancement confirmation | activity change, negative = inhibition, % at 46.1 µM | shares compounds with TRHR enhancer-1 | TRH receptor cell assay, enhancer confirmation qHTS | 970 tested, under 10 active | AID 493076;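 note: compound effect scored on response to added TRH at EC20 of 10 nM; 0% is about no effect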
TRHR agonist-2: human TRH receptor agonism confirmation. shares compounds with TRHR enhancer-1. 970 tested, 8% active. TRHR-expressing cells, agonist activation read-out. Potency, µM (series often up to 46.1 µM), for inactives: at the top dose activation, most hits filed as activators. AID 493078; note: potency is the fitted concentration of half-maximal effect; 0% is about no effect; nearly all actives have a fitted effect of over 75% in size
* marks the source's active call; other numbers are inactive results; ? = inconclusive; / = not tested or not shown. Unless noted, calls come from the whole dose curve; as a rule, active = well fitted curve in the direction sought with a large enough effect; inconclusive = small, poorly fitted or top-dose-only effect, or another doubt; inactive = no such curve, though single readings can be large; an effect the other way counts as inactive or inconclusive.

SMILES | TRHR enhancer-1 | GRP78 ERSR act | TRPML1 agonist | TRPML1 inh | TRHR agonist-1 | TRHR enhancer-2 | TRHR agonist-2
CC1(C)OC(c2ccccc2)=C/C(=C/C=C2C(=O)NC(=O)NC2=O)O1 | 14.6 | -0.2% | 16.1 | -13.8 | 29.7 | -5.9 | ?
C=C(CC1CC(O)[C@]2(C)OC3CC4OC5C[C@]6(C)O[C@]7(C)CCC8OC9C[C@]%10(C)OC%11C(C)=CC(=O)OC%11CC%10OC9C[C@@H](C)C8OC7CC6O[C@]5(C)C/C=C\C4OC3CC2O1)C(=O)O (some centres not stated) | 50.3* | -3.7% | 0.6 | 6.2 | -0.8 | ? | -0.4%
Cn1c(O)c(/C=C/C=Nc2ccccc2)c(=O)n(C)c1=O | 2.7 | -2.5% | 1.8 | 24.8 | 12.8 | / | /
CC(C)N1CCN(Cc2cccc3c2OCO3)CC1CCO (configuration not stated) | 13.2 | 1.7% | 0.9 | -1.9 | 0.7 | / | /
CCCCn1c(O)c(/C=C/C=Nc2ccccc2)c(=O)[nH]c1=O | 24.4 | -2.0% | 6.3 | -2.1 | 41.0* | 5.5 | 16.4µM*
CC(C)CCC(=O)OC1CCC2C3CCC4=CC(=O)CC[C@]4(C)C3CC[C@]12C (some centres not stated) | / | 5.1% | / | / | / | / | /
CC1=CC(=O)OC2CC3OC4C[C@@H](C)C5OC6CC7O[C@]8(C)C/C=C\C9OC%10CC%11OC(CC(C)C%12OCCO%12)CC(O)[C@]%11(C)OC%10CC9OC8C[C@]7(C)O[C@]6(C)CCC5OC4C[C@]3(C)OC12 (some centres not stated) | / | -1.1% | 14.1 | -17.1 | / | / | /
CC(C)N1CCN(Cc2c[nH]c3ccccc23)CC1CCO (configuration not stated) | 58.1* | -3.6% | 0.4 | -5.4 | 1.1 | -1.2 | 5.1%
CS(=O)(=O)c1ccc(C(=O)C2C(=O)CCCC2=O)c([N+](=O)[O-])c1 | / | -4.8% | / | / | / | / | /
CN1CC=C2C(C#N)=C(N)C(C#N)(C#N)C(c3ccncc3)C2C1 (configuration not stated) | 8.7 | -5.5% | 3.7 | 29.4 | 26.7 | -4.4 | ?
C[C@H]1C(=O)O[C@@H]2CCN3CC=C(COC(=O)[C@](C)(O)[C@]1(C)O)[C@H]23 | 42.6* | -2.3% | -0.4 | -19.4 | 1.1 | -0.1 | -0.7%
